# Unmarked numbers belong to inactive results. Results filed as inconclusive are left out. A call without a number means that no potency is given here. Calls of active or inactive are those of the source. Unless noted, the call rests on the fitted dose curve; in most records, active means well fitted curve in the direction sought with a large enough effect in the repeat runs; inconclusive means weak or mixed curves; inactive means no such curve, though single readings can be large; an effect the other way counts as inactive or inconclusive.
# What was measured:
# [1] = qHTS assay to identify small molecule agonists or antagonists of the thyroid stimulating hormone receptor (TSHR) signaling pathway - wild type cell line counter screen (AID 1259384; calls by dose curve)
# Method in brief: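 Wild-type Hek293 cells, 800/well, 18 h at 37C, then compound with Ro20-1724 for 30 min RT. cAMP by HTRF (cAMP-d2/anti-cAMP cryptate), 1 h RT, fluorescence read. 15 concentrations, triplicates.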
# [2] = molecular target: Thyrotropin receptor (Homo sapiens) (UniProt P16473); test: qHTS assay to identify small molecule antagonists of the thyroid stimulating hormone receptor (TSHR) signaling pathway (AID 1259385; calls by dose curve; further: nearly all actives have a fitted effect of over 20% in size)
# Method in brief: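 TSHR-HEK293 cells (800/well) plated 18 h, then compounds with Ro20-1724 and TSH at 1.5 ng/mL final, 30 min at room temperature. cAMP quantified by HTRF (cAMP-d2/anti-cAMP-cryptate, 1 h); 15 concentrations in triplicate.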
# [3] = qHTS assay to identify small molecule agonists of the estrogen receptor alpha (ER-alpha) signaling pathway in the presence of an antagonist - cell viability counter screen (AID 1259386);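 further: series mostly up to about 92 µM; cells exposed to compounds for 22 h at 37 °C before the viability read; nearly all actives have a fitted effect of over 30% in size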
# Method in brief: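 VM7Luc4E2 cells (endogenous full-length ER-alpha, 4×ERE-luciferase) were held 5 days in phenol red-free medium with 10% charcoal-stripped FBS, plated, then given 10.0nM ICI-182,780 and compounds at 15 concentrations for 22hr at 37C; viability read by CellTiter-Fluor fluorescence.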
# [4] = molecular target: Progesterone receptor (Homo sapiens) (UniProt P06401); test: qHTS assay to identify small molecule agonists of the progesterone receptor (PR) signaling pathway (AID 1346784; calls by dose curve; further: nearly all actives have a fitted effect of over 30% in size)
# Method in brief: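 Agonist mode, quantitative HTS format in a HEK 293T line expressing a UAS-controlled beta-lactamase reporter; 16 hr compound exposure at 37C in 2% charcoal-stripped FBS, then LiveBLAzer B/G FRET fluorescence.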
# [5] = molecular target: Progesterone receptor (Homo sapiens) (UniProt P06401); test: qHTS assay to identify small molecule antagonists of the progesterone receptor (PR) signaling pathway (AID 1346795; active means well fitted inhibition curve with a large enough effect in the signal ratio in the repeat runs, not every such curve was filed as active; the % refers to the signal ratio; further: potency means the concentration at half of the fitted maximal effect)
# Method in brief: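 HEK293T PR-UAS-bla reporter cells in charcoal-stripped serum (2%) received compound after a 6 hr settling period, followed by R5020 agonist at 1 nM final; 16 hr incubation preceded the FRET substrate step and fluorescence measurement.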
# [6] = qHTS assay to identify small molecule antagonists of the progesterone receptor (PR) signaling pathway - cell viability counter screen (AID 1346798); further: series mostly up to about 92 µM; nearly all actives have a fitted effect of over 50% in size
# Method in brief: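 Same-well multiplex: after 16 hr at 37C with compound and R5020 stimulation, HEK293T cells carrying a UAS-bla reporter received LiveBLAzer substrate (2 hr RT), then CellTiter-Glo (30 min RT) for luminescent viability.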
# [7] = qHTS assay to identify small molecule agonists of the progesterone receptor (PR) signaling pathway - cell viability counter screen (AID 1346799; calls by dose curve; further: nearly all actives have a fitted effect of over 45% in size; further: potency means the concentration at half of the fitted maximal effect)
# Method in brief: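 Counter screen for cytotoxicity: compound-treated PR-UAS-bla HEK293T cells (16 hr, 37C, 5% CO2) were assayed with CellTiter-Glo, luminescence measured after 30 min at room temperature.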
# [8] = qHTS assay to identify small molecule antagonists of the TGF-beta/Smad signaling pathway - cell viability counter screen (AID 1346824); further: nearly all actives have a fitted effect of over 50% in size
# Method in brief: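 SBE-bla HEK 293T cells, incubated overnight, then compound plus 0.25 ng/mL TGF-beta1 (stock added) for 5 hr at 37 C. Viability was read in the same wells by CellTiter-Glo luminescence after 30 min at room temperature.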
# [9] = qHTS assay to identify small molecule agonists of the TGF-beta/Smad signaling pathway - cell viability counter screen (AID 1346829); further: top concentration of the series differs between compounds; nearly all actives have a fitted effect of over 45% in size
# Method in brief: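 HEK 293T SBE-bla line, 5 hr compound exposure at 37 C, multiplexed CellTiter-Glo viability read by luminescence.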
# [10] = molecular target: Estrogen receptor (Homo sapiens) (UniProt P03372); test: qHTS assay to identify small molecule agonists of the estrogen receptor alpha (ER-alpha) signaling pathway in the presence of an antagonist (AID 1259383; calls by dose curve; further: top concentration of the series differs between compounds; nearly all actives have a fitted effect of over 15% in size)
# Method in brief: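 VM7Luc4E2 cells (endogenous full-length ER-alpha, 4×ERE-luciferase) were precultured 5 days in phenol red-free medium with 10% charcoal-stripped FBS, given 10.0nM ICI-182,780 (final), then treated with compounds at 15 concentrations for 22hr at 37C; luminescence read with ONE-Glo.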
# Chain of Progesterone receptor (Homo sapiens) (P06401 whole entry, looked up): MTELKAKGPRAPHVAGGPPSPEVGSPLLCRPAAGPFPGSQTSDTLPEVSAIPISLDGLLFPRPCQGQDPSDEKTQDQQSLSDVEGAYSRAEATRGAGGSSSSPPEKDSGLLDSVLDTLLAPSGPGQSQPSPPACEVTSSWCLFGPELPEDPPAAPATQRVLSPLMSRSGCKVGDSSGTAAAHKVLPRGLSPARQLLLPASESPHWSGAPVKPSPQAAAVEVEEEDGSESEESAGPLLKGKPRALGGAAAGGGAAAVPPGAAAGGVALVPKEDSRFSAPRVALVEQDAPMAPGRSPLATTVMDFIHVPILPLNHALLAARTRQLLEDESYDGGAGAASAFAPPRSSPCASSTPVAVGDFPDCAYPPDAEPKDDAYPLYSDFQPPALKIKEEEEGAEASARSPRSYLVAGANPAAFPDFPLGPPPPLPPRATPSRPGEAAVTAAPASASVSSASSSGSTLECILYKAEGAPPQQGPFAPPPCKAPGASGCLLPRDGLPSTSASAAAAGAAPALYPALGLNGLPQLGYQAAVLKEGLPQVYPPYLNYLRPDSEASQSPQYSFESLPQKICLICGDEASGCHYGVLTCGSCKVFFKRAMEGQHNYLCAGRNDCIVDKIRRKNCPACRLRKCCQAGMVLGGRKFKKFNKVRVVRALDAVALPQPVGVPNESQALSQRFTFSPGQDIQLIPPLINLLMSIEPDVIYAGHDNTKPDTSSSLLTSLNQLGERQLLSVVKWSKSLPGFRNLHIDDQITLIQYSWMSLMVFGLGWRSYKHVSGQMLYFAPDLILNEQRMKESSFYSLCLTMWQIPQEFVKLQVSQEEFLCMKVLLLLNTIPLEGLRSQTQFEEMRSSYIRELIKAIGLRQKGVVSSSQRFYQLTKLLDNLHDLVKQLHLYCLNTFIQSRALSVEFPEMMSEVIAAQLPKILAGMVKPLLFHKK
# Chain of Thyrotropin receptor (Homo sapiens) (P16473 whole entry, looked up): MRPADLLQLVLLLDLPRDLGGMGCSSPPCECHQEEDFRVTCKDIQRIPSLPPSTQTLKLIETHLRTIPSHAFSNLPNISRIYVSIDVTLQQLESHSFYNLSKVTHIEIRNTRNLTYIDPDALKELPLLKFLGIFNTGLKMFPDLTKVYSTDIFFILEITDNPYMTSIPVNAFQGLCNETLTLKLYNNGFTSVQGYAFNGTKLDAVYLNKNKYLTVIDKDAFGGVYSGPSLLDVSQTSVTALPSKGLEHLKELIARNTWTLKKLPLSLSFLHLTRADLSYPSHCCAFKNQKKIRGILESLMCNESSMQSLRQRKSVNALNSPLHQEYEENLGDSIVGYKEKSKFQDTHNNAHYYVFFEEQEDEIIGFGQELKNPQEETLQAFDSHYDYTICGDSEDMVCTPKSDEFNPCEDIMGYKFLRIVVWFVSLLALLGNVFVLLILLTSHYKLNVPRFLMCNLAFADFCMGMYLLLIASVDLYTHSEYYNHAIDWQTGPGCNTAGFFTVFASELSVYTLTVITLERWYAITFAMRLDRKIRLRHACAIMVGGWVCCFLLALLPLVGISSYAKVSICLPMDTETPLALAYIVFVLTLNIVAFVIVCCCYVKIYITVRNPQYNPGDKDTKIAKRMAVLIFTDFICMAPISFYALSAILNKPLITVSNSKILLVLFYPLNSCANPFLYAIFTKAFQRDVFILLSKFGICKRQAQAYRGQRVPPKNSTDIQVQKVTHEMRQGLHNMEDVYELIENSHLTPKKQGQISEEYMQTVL
# Chain of Estrogen receptor (Homo sapiens) (P03372 whole entry, looked up): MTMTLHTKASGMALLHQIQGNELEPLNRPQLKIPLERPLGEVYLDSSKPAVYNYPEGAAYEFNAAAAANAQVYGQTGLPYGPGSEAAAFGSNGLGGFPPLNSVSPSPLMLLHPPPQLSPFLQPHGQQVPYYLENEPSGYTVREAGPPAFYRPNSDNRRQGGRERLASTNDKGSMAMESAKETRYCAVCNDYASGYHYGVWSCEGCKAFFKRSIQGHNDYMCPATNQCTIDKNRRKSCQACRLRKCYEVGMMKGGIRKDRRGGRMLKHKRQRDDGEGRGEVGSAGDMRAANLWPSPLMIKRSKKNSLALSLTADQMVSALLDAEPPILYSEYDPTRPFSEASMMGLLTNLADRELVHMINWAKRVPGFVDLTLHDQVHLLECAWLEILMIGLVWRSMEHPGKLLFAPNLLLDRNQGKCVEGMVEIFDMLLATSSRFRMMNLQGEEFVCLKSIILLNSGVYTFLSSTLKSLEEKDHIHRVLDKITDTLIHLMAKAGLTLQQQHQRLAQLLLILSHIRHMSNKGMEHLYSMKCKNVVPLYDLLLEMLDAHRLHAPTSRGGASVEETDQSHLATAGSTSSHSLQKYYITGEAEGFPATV
SMILES,outcome [1],outcome [2],outcome [3],Potency [4],Potency [5],outcome [6],Potency [7],outcome [8],outcome [9],Potency [10]
C[C@H]1COc2c(C3(N)CC3)c(F)cc3c(=O)c(C(=O)O)cn1c23,inactive,inactive,inactive,inactive,inactive,inactive,inactive,inactive,inactive,–
C=CCON/C(CCC)=C1\C(=O)CC(C)(C)C(C(=O)OC)=C1O,inactive,inactive,inactive,inactive,inactive,inactive,–,inactive,inactive,–
Cc1cc(C)c(N)c(Cl)c1,inactive,inactive,inactive,inactive,inactive,inactive,–,inactive,inactive,–
COc1cc(OC)cc(OC)c1,–,–,inactive,–,–,–,inactive,inactive,inactive,inactive
CCCC[O][Al]([O]CCCC)[O]CCCC,inactive,inactive,inactive,inactive,inactive,inactive,inactive,inactive,inactive,–
C=CCN(CC=C)CC=C,inactive,inactive,inactive,inactive,inactive,inactive,inactive,inactive,inactive,–
COC(=O)c1cc(Cl)c(NC(C)=O)cc1OC,inactive,inactive,inactive,inactive,inactive,inactive,–,inactive,inactive,–
CCCC(=O)C(CC)Sc1ccoc1C (centres undefined),inactive,inactive,inactive,inactive,inactive,inactive,–,inactive,inactive,–
CC(=O)c1ccc(O)c(C(N)=O)c1,inactive,inactive,inactive,inactive,inactive,inactive,inactive,inactive,inactive,–
CCCCCCC(=O)c1ccccc1,inactive,inactive,inactive,inactive,inactive,inactive,inactive,–,inactive,–
NC(=O)CC[C@@H](N)C(=O)O,inactive,inactive,inactive,inactive,inactive,inactive,inactive,inactive,inactive,–
CCOCCOCCOC(C)=O,inactive,inactive,inactive,inactive,inactive,inactive,inactive,–,inactive,–
Cc1ccc(O)c([N+](=O)[O-])c1,–,–,inactive,–,inactive,–,24.6 µM (active),inactive,inactive,inactive
Cc1cc(N)no1,inactive,inactive,inactive,inactive,inactive,inactive,inactive,–,inactive,–
CC[C@@]1(c2ccccc2)NC(=O)N(C)C1=O,inactive,inactive,inactive,inactive,inactive,–,inactive,inactive,inactive,–
O=C1CC2(CCCC2)CC(=O)N1CCNCC1COc2ccccc2O1 (centres undefined),inactive,inactive,inactive,inactive,inactive,inactive,–,–,inactive,–
CC(C)(Sc1cc(C(C)(C)C)c(O)c(C(C)(C)C)c1)Sc1cc(C(C)(C)C)c(O)c(C(C)(C)C)c1,inactive,inactive,inactive,inactive,inactive,inactive,–,inactive,inactive,–
O=C(OOC(=O)c1ccccc1)c1ccccc1,inactive,inactive,inactive,inactive,inactive,inactive,inactive,inactive,inactive,–
CCc1ccc(CC)cc1,inactive,inactive,inactive,inactive,inactive,inactive,inactive,inactive,inactive,–
CCCCCCCCCCCC(C)=O,inactive,inactive,inactive,inactive,inactive,inactive,inactive,inactive,inactive,–
O=S(=O)(O)CC(O)CCl (centres undefined),–,–,inactive,–,–,inactive,inactive,inactive,inactive,inactive
COc1cc2nc(N3CCN(C(=O)C4CCCO4)CC3)nc(N)c2cc1OC (centres undefined),–,–,inactive,–,–,inactive,inactive,inactive,inactive,inactive
CCCOc1ccc(C(=O)OCCN(CC)CC)cc1N,inactive,inactive,inactive,inactive,inactive,inactive,–,inactive,inactive,–
O=S(=O)(O)c1cc(I)c(O)c2ncccc12,inactive,inactive,inactive,inactive,inactive,inactive,inactive,inactive,inactive,–
O=C(O)P(=O)(O)O,inactive,inactive,inactive,inactive,inactive,inactive,–,inactive,–,–
COc1ccc2cc(CCC(C)=O)ccc2c1,inactive,inactive,inactive,inactive,13.3 µM (active),inactive,–,inactive,inactive,–
CCCCCCCCC1CO1 (centres undefined),inactive,inactive,inactive,inactive,inactive,inactive,inactive,inactive,inactive,–
CCOC(=O)COc1ccc2c(C)c(CCN(CC)CC)c(=O)oc2c1Cl,–,–,–,inactive,inactive,–,inactive,–,inactive,inactive
C/C(Cl)=C/CCl,inactive,inactive,inactive,inactive,inactive,inactive,inactive,inactive,inactive,–

# — PubChem BioAssay (Tox21)
